From PubChem BioAssay AID2284128 (EPA ToxCast) come the findings set out here.

Active and inactive are the calls of the source. How the source made its calls: active means hit-call score of the fitted dose curve at least 0.9, where 1 is the maximum; inactive means score below 0.9.

Chain of human Phosphatase (PTEN), PTEN (gene 5728) (P60484 whole entry, looked up): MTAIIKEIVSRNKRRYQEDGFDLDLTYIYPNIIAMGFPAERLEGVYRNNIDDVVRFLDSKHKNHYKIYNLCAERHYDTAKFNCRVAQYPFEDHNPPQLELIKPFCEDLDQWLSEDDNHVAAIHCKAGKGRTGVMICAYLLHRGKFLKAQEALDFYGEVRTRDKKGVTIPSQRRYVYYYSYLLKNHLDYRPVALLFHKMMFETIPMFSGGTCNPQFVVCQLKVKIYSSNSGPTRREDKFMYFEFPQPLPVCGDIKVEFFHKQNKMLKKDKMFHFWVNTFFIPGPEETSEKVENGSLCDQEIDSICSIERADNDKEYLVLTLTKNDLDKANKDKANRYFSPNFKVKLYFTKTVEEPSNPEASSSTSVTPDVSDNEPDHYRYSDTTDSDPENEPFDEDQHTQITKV

The test deals with human Phosphatase (PTEN), PTEN (gene 5728) (UniProt P60484). As to the kind of experiment: ERF_TW_ENZ_hPTEN: Eurofins (ERF) Enzymatic LeadHunter Assay for human Phosphatase (PTEN). On the procedure:
ERF_TW_ENZ_hPTEN is a biochemical, single-readout assay that uses extracted gene-proteins in a cell-free assay. Measurements were taken 1 hour after chemical dosing in a 96-well plate. See PTEN Human Phosphatase Enzymatic Assay, Panlabs.ERF_TW_ENZ_hPTEN is an assay component calculated from the ERF_TW_ENZ_hPTEN assay. It is designed to measure enzyme activity using a type of enzyme reporter as detected by fluorescence intensity with spectrophotometry technology.Data from the assay component ERF_TW_ENZ_hPTEN was analyzed at the assay endpoint, ERF_TW_ENZ_hPTEN, in the positive analysis fitting direction relative to DMSO as the negative control and baseline of activity. Using a type of enzyme reporter, loss-of-signal activity can be used to understand changes in enzymatic activity as they relate to gene PTEN. To generalize the intended target to other relatable targets, this assay endpoint is annotated to the phosphatase intended target family, where the subfamily is dual-specific phosphatase.
Human recombinant phosphatase PTEN expressed in E. coli is used. Test compound and/or vehicle is preincubated with 2 ug/ml enzymedouble dagger for 15 minutes at 37C in modified Tris-HCl buffer pH 8.5. The reaction is initiated by addition of 100 uM DiFMUP for 60 minutes. Determination of the amount of DiFMU formed is read spectrofluorimetrically at 358 nm/450 nm. […]
Regarding `O=C(/C=C/c1ccc(O)cc1)CC(=O)/C=C/c1ccc(O)cc1`, the AC50 was 5 µM (active).
